Only some compounds are listed: those with a hit (about 2.8% of all), similar ones and a draw of the others.
POLK inh: blocks human DNA polymerase kappa activity; Q9UBT6; purified Pol kappa, fluorescent DNA synthesis assay, 10 min; Potency, µM (highest dose often 107 µM), without a hit: top-dose activity, negative = inhibition, most hits filed as inhibitors; 400,000 tested, 0.53% active; AID 588579; note: potency is the fitted concentration of half-maximal effect; % is set by controls: 0 for no effect and ±100 for the full control effect
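Fluorescent qHTS in 1536-well format: enzyme (10 nM) and compound sat 15 min at room temperature before 50 nM substrate (final) was added. Signal taken at 0 and 10 min; no-enzyme buffer wells were negative controls.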
PI5P4Ka inh: blocks human PI5P4K alpha kinase activity; PI5P4Kalpha enzyme, ADP-Glo luminescence, 60 min; hits give low values; max response, %; 330,000 tested, 1.2% active; AID 652105; active = max response of -50% or lower; inconclusive = between -30% and -50%; inactive = -30% or higher; note: value at the top dose of about 77 µM; % is set by controls: 0 for no effect and ±100 for the full control effect
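Single end-point luminescence (ADP-Glo) quantified ADP from PI5P4Kalpha turnover; ATP 5 microM final, 1 h at RT, 0.1% CHAPS and 0.28 mM EGTA in HEPES pH 7.4.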
Pol beta inh: inhibitors of human DNA polymerase beta; P06746; Pol beta primer extension/strand displacement, fluorescence kinetic; Potency, µM (titrated, usually from 114 µM), for inactives: at the highest dose activity change, negative = inhibition, most hits filed as inhibitors; 340,000 tested, 1.3% active; note: potency is the fitted concentration of half-maximal effect; % is set by controls: 0 for no effect and ±100 for the full control effect
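Curves were derived by four-parameter Hill fits of normalized qHTS data. The kinetic fluorescent primer-extension read was taken at 0 and 10 min after 50 nM substrate, following a 15 min room-temperature preincubation of 10 nM enzyme with compounds.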
Pol eta inh: inhibitors of human DNA polymerase eta; 390,000 tested, 1.2% active; recombinant Pol eta, fluorescent DNA replication assay; AID 588591; Q9Y253; Potency, µM (top dose mostly 114 µM), for the others: top-dose activity change, negative = inhibition, most hits filed as inhibitors; note: potency is the fitted concentration of half-maximal effect; % is set by controls: 0 for no effect and ±100 for the full control effect
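Fluorescent replication assay: 50 nM final substrate added after a 15 min room-temperature compound preincubation with 10 nM enzyme. Signal taken at 0 min and again at 10 min.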
POLI inh: blocks human DNA polymerase iota activity; 390,000 tested, 1% active; Pol iota fluorescent replication assay, 10 min; Q9UNA4; Potency, µM (top dose mostly 115 µM), inactives show top-dose activity, negative = inhibition, most hits filed as inhibitors; note: potency is the fitted concentration of half-maximal effect
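Pol iota at 10 nM preincubated 15 min with compounds at room temperature; reaction started with fluorescent substrate, 50 nM final. Fluorescence read kinetically at 0 and 10 min; buffer-only wells as negative control.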
WRN helicase inh: WRN helicase (human) inhibition | Q14191 | WRN helicase unwinding, fluorescent forked duplex, kinetic | Potency, µM (titrated, usually from 114 µM), for the others: at the highest dose activity change, negative = inhibition, usual class: inhibitors | 360,000 tested, 0.46% active; note: potency is the fitted concentration of half-maximal effect; % is set by controls: 0 for no effect and ±100 for the full control effect; nearly all actives have a fitted effect of over 55% in size
Target sequence (Q14191 whole entry, looked up): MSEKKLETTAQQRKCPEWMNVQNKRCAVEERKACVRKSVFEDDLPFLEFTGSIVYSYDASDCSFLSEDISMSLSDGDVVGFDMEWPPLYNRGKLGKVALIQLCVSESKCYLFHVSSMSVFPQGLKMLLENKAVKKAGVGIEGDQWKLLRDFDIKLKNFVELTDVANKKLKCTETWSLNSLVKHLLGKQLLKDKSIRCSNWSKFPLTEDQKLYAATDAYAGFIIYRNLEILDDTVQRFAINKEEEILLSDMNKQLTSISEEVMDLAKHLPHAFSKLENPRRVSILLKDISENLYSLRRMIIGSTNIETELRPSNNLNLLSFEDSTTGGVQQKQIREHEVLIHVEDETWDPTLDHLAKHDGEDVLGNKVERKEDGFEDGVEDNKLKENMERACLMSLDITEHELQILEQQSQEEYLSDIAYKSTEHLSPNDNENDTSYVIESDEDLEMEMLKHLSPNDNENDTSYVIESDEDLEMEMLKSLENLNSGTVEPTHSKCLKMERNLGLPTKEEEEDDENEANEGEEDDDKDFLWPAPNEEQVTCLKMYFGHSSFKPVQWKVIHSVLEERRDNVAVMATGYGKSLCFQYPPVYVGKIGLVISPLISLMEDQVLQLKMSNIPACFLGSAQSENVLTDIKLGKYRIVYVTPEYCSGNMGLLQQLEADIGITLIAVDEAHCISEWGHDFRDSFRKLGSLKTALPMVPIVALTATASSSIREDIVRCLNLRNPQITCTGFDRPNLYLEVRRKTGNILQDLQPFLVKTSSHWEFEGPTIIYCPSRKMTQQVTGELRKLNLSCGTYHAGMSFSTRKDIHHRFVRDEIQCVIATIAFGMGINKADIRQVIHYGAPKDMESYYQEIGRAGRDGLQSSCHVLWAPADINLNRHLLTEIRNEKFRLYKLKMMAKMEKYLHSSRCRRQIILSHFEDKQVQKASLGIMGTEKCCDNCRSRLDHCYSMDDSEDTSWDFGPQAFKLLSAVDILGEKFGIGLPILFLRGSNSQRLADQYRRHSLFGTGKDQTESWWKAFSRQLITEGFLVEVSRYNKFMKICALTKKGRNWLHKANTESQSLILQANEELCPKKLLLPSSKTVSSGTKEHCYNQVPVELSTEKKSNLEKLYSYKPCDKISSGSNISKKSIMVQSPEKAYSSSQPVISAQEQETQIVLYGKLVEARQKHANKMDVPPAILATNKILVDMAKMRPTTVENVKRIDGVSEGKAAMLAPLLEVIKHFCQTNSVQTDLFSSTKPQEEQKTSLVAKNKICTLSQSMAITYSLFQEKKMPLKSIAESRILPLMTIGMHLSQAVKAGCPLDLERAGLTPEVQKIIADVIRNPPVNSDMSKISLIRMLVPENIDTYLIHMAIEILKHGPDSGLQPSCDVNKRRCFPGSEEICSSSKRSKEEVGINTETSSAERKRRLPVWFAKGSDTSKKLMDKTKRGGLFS
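Fluorescence dequenching readout, ex 525 nm/em 598 nm, kinetic mode: forked duplex DNA (100 nM final) with adjacent fluorophore and quencher unwound by WRN (20 nM final) with 2 mM ATP. Compound preincubation 15 min, room temperature.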
The depositor's hits bear a star; ! = not active in a repeat; [ ] = remark or other dose. Unless noted, calls come from the whole dose curve; as a rule, active = well fitted curve in the direction sought with a large enough effect; inconclusive = small, poorly fitted or top-dose-only effect, or another doubt; inactive = no such curve, though single readings can be large; an effect the other way counts as inactive or inconclusive.

How did CN(C)C1C(=O)C(C(N)=O)=C(O)[C@@]2(O)C(=O)C3=C(O)c4c(O)cccc4[C@@](C)(O)C3[C@H](O)C12 (stereo not given in full) do in these assays?
POLK inh: 10µM*

How did C=CCN1C(=O)NC(=O)/C(=C/c2ccc(OC)c(CSc3ccccn3)c2)C1=O do in these assays?
POLK inh: -11%; PI5P4Ka inh: -71*; Pol beta inh: 5%; Pol eta inh: inconclusive; POLI inh: 11%; WRN helicase inh: inconclusive

Results for COc1cc(/C=C2\C(=O)NC(=O)N(c3ccccc3)C2=O)cc(OC)c1O ?
POLK inh: 0%; Pol beta inh: 2%; Pol eta inh: 3%; POLI inh: 25µM*; WRN helicase inh: -29%

How did O=C1NC(=O)N(CCc2ccc(F)cc2)C(=O)/C1=C\C=C\c1ccccc1 do in these assays?
POLK inh: -11%; PI5P4Ka inh: -4; Pol beta inh: -1%; Pol eta inh: -11%; POLI inh: 3.2µM*; WRN helicase inh: -18%

What do the screens show for `CC[C@H](C)/C=C(C)/C=C/C1=CC2=C(Cl)C(=O)[C@@](C)(OC(C)=O)C(=O)C2=CO1`?
POLK inh: inconclusive; PI5P4Ka inh: -87*; Pol eta inh: 20µM*; POLI inh: inconclusive; WRN helicase inh: 45µM*

How did CCCN1CCc2cc(O)cc3c2[C@H]1Cc1ccc(O)c(O)c1-3 do in these assays?
POLK inh: -10%[60.1 µM]; PI5P4Ka inh: inconclusive; Pol eta inh: -8%; POLI inh: 14µM*; WRN helicase inh: 0%

How did O=C(O)c1ccccc1Cc1ccccc1 do in these assays?
POLK inh: 15%[60.1 µM]

Results for Cc1ccc2c(c1)C1CN(C)CCC1N2C(=O)c1ccccc1NS(=O)(=O)c1cccc(C(F)(F)F)c1 (stereo not given) ?
POLK inh: -14%; PI5P4Ka inh: 0; Pol beta inh: inconclusive; Pol eta inh: -13%; POLI inh: 10%; WRN helicase inh: -11%

What do the screens show for `Cc1ccc(/C=C2/C(=O)NC(=O)N(Cc3ccc(F)cc3)C2=O)o1`?
Pol beta inh: 25%

How did CCC(=NCC1CCCO1)c1c(O)n(Cc2ccccc2)c(=O)[nH]c1=O (stereo not given) do in these assays?
POLK inh: -8%; PI5P4Ka inh: 6; Pol beta inh: -11%; Pol eta inh: -5%; POLI inh: 5%; WRN helicase inh: -2%

How did CC(C)C[C@H]1C(=O)N2CCC[C@H]2[C@]2(O)O[C@](NC(=O)[C@@H]3C=C4c5cccc6[nH]cc(c56)C[C@H]4N(C)C3)(C(C)C)C(=O)N12 do in these assays?
POLK inh: -25%; PI5P4Ka inh: inconclusive; Pol eta inh: -5%; POLI inh: 11µM*; WRN helicase inh: -10%

How did O=C(C1CCCN(Cc2ccc(Cl)cc2)C1)N1CCCCC1 (stereo not given) do in these assays?
POLK inh: -12%; PI5P4Ka inh: 1; Pol beta inh: 4%; Pol eta inh: -22%; POLI inh: 41%; WRN helicase inh: 2%

Results for C[C@@H]1CC[C@H]2[C@H](C)[C@H]3CC[C@@]4(O)[C@@H]5CC(=O)[C@H]6CC(=O)CC[C@]6(C)[C@H]5C[C@H]4[C@@H]3CN2C1 ?
POLK inh: 17%[60.1 µM]

How did CCOc1ccc(-n2c(/C=C/c3ccccc3)nc3ccccc3c2=O)cc1 do in these assays?
POLK inh: -9%[60.1 µM]; Pol beta inh: 0%; Pol eta inh: -13%; POLI inh: 5%

How did COC(=O)C1=C(C)NC(C)=C(C(=O)OC)C1c1ccccc1[N+](=O)[O-] do in these assays?
POLK inh: -17%[60.1 µM]; PI5P4Ka inh: -58*; Pol beta inh: -6%; Pol eta inh: -9%; POLI inh: inconclusive; WRN helicase inh: 4%

What do the screens show for `CC[C@@]1(O)C(=O)OCc2c1cc1n(c2=O)Cc2cc3c(N)cccc3nc2-1`?
POLK inh: 79µM*; PI5P4Ka inh: -19; Pol beta inh: 50µM*; Pol eta inh: 22µM*; POLI inh: inconclusive; WRN helicase inh: -16%

Results for CCN(CC)c1ccc(C=C2C(=O)NC(=S)NC2=O)cc1 ?
POLK inh: 7%; PI5P4Ka inh: -62*; Pol beta inh: 2%; Pol eta inh: -7%; POLI inh: 13%; WRN helicase inh: -17%

What do the screens show for `CCCCn1c(O)c(/C=C2/C=CC=N2)c(=O)[nH]c1=O`?
POLK inh: -1%; PI5P4Ka inh: -10; Pol beta inh: 14%; Pol eta inh: -14%; POLI inh: inconclusive; WRN helicase inh: -10%

How did C=C1C(=O)O[C@@H]2C[C@@H](C)[C@H]3C=CC(=O)[C@]3(O)C[C@@H]12 do in these assays?
POLK inh: -26%; PI5P4Ka inh: -2; Pol beta inh: -1%; Pol eta inh: 32µM*; POLI inh: inconclusive; WRN helicase inh: -24%

How did O=C1NC(=O)N(Cc2ccccc2)C(=O)/C1=C/c1cnn(-c2ccccc2)c1 do in these assays?
Pol beta inh: -24%

Results for CN1CCc2cc(O)cc3c2[C@H]1Cc1ccc(O)c(O)c1-3 ?
POLK inh: -6%[60.1 µM]; PI5P4Ka inh: -52*; Pol eta inh: 5%; POLI inh: -20%; WRN helicase inh: -35%

Results for CN1C(=O)/C(=C\c2ccc(N3CCCCC3)o2)C(=O)NC1=S ?
POLK inh: -3%; PI5P4Ka inh: -3; Pol beta inh: -13%; Pol eta inh: -29%; POLI inh: inconclusive; WRN helicase inh: -18%

How did CCOC(=O)CCCc1cc[c]([Sb](=[O])([OH])[OH])cc1 do in these assays?
POLK inh: 0.71µM*; POLI inh: 1µM*

How did CCOc1cc(-c2c(C#N)c(=O)[nH]c3c2c(C)nn3-c2ccc(F)cc2)ccc1O do in these assays?
POLK inh: -1%; PI5P4Ka inh: -56*; Pol beta inh: -2%; Pol eta inh: -7%; POLI inh: inconclusive; WRN helicase inh: -34%

How did C=CCn1c(O)c(/C=C2/C=CC=N2)c(=O)[nH]c1=O do in these assays?
POLK inh: -19%; PI5P4Ka inh: -15; Pol beta inh: 19%; Pol eta inh: inconclusive; POLI inh: 20µM*; WRN helicase inh: -4%[11.6 µM]

Results for COc1cc2c3c(c1OC)Oc1ccc(cc1)C[C@H]1c4c(cc(OC)c(OC)c4Oc4ccc(cc4)C[C@@H]3N(C)CC2)CCN1C ?
POLK inh: 7%; PI5P4Ka inh: -92*; Pol eta inh: -23%; POLI inh: 35%; WRN helicase inh: 2%

Bioassay records (PubChem BioAssay)
